About 83,000 compounds went through this panel and 20% of them were active in at least one assay; those are over-represented in the sample as a whole.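 Growth was measured after 48 h exposure to one concentration of compound in 96-well plates. Values under 10 count as active.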 A number with no mark means an inactive call. The source made the active and inactive calls.

The test system of this test is HCT-116 colon. Put plainly: NCI-60 one-dose screen, 48 h (100 = growth as untreated, 0 = no growth, -100 = all killed). Particulars: 10 µM unless noted.
Take `Cc1[nH]c(-c2cc(N)ccc2Cl)c2c1C(=O)CCCC2`: the growth was 29.4%.
The value for `COc1ccc(/C=C\c2cc(OC)c(OC)c(OC)c2)cc1OC(=O)c1cccc(Cn2cc(CCOC(=O)[C@H](N)Cc3cn(C)c4ccccc34)nn2)c1` was 3.68% (active); that for `CC1CCNC(C)C1` (centres undefined) was 108%; that for `Clc1ccc2c(NCCNc3nc(N4CCOCC4)nc4ccccc34)ccnc2c1` was -7.53% (active).
The value for `CNC(=O)c1cc(Oc2ccc(NC(=O)Nc3ccc(Cl)c(SC)c3)c(F)c2)ccn1` was 30.8%; that for `O=Nc1c(O)c(Cl)cc2ccccc12` was 31.5%.
With `COc1ccc(-c2nc3ccc(-c4nc5ccc(N6CCN(c7ccncc7)CC6)cc5[nH]4)cc3[nH]2)cc1OC`, the growth is 17.8%.
As for `COc1cc(/C=C/c2cc(O)c3cc(C(C)=O)c(=O)oc3c2)cc2c1O[C@]1(C)CC[C@@H](O)C(C)(C)[C@H]1C2`, the figure is 44.2%; as for `COc1ccc(/C=C/c2nc3ccccc3nc2/C=C/c2ccc(OC)cc2)cc1`, 89%; as for `CN(C)CCCNc1c2ccccc2nc2ccccc12`, 99%.
Regarding `O=C(Nc1ccc(Cl)cc1)c1cc2cc(F)ccc2cc1O`, the growth is 12.3%.
As for `Cc1ccc(C2=NN3C(C2)c2cc(Br)ccc2OC32CCN(Cc3ccccc3)CC2)o1` (centres undefined), the figure is 99.6%.
The value for `O=C(CCN1C(=O)/C(=C/c2ccc(Cl)cc2)SC1=S)NCCCN1CCOCC1` was 98.7%; that for `C#CCOc1ccc2ncnc(N3CCN(C(=O)CCl)CC3)c2c1` was 27.7% [8.25 µM].
On to `Cc1ccc(C(SCC(N)C(=O)O)(c2ccccc2)c2ccc(C)cc2)cc1` (centres undefined), for which the growth was 6.49% (active).
The value for `Cc1cc(Nc2ccc(C)c(Cl)c2)n2nc(C(F)(F)F)nc2n1` was 18.5%; that for `COc1ccccc1NS(=O)(=O)c1ccc2oc(SC(C)C)nc2c1` was 63.4%.
As for `CCN1CCN(c2nc(NCCCNc3ccnc4cc(Cl)ccc34)c3ccccc3n2)CC1`, the figure is 20.7%; as for `CCc1nnc(CNc2ccc(Cl)cc2)o1`, 96.1%; as for `CCOC(=O)c1c(C)oc2ncnc(N3CCN(C(=S)Nc4ccccc4)CC3)c12`, 97.3%.
With `C=C1c2nc3ccccc3n2C=C(c2cccc(Cl)c2)N1Cc1ccc(OC)cc1`, the growth was 12.8%.
The value for `COc1ccc(/C=C/C(=O)c2ccc(O)c(CN3CCN(c4cc5c(cc4F)c(=O)c(C(=O)O)cn5C4CC4)CC3)c2)cc1` was 9.41% (active); that for `O=C1NC(=Nc2ccc(O)cc2)S/C1=C\c1cccc(Cl)c1` was 24.2%; that for `N#Cc1c(-c2ccc(Cl)cc2)nc(N/N=C/c2cccc(Br)c2)nc1N1CCOCC1` was 61.5%.
As for `COc1ccc(N=Nc2nccs2)c(O)c1`, the growth was 22.3%.
On to `O=C1/C(=C/C(Cl)=C/c2ccccc2)SC(=S)N1CCc1ccc(O)cc1`, for which the growth was -62.3% (active).
As for `COc1cc(/C=C/C(=O)c2cccnc2Nc2ccc(F)cc2)cc(OC)c1OC`, the figure is 13.9%; as for `O=C1Nc2ccc(Br)cc2C12Oc1ccccc1C1CC(c3ccc(F)cc3)=NN12` (centres undefined), 92.3%; as for `CSc1nc(Nc2cccc(NC(=O)CCl)c2)c(C#N)c(-c2cccc([N+](=O)[O-])c2)n1`, -6.05% (active).
As for `c1csc(C2=NN3C(C2)c2ccccc2OC3c2ccncc2)c1` (centres undefined), the figure is 102%; as for `CCCn1c(=O)[nH]c(N)c([C@H]2c3ccccc3Oc3[nH]c(=O)n(CCC)c(=O)c32)c1=O`, 32.5%; as for `COc1cccc(-c2nc3sccn3c2-c2ccnc(NCCCNS(=O)(=O)c3cccc(F)c3)c2)c1`, 20.8%.
As for `CCCCC/C(C=C(C#N)C#N)=C/c1ccccc1`, the figure is 27.7%; as for `C=C(C)C1CC(O)C2(C)CCCC3C2C1CC(C)C3(C)CC/C(C)=C/C(O)C1CCC(=O)c2c(OC)cc(OC)cc21` (centres undefined), 28.5%.
Consider `O=C1CC(=NCC(=O)n2c(-c3ccccc3)nc3ccccc32)NN1`, for which the growth was 94.6%.
As for `Clc1ccc2c(NCCCNc3nc(-n4ccnc4)nc4ccccc34)ccnc2c1`, the growth is 88.3%.
The value for `CN(CCCCCl)P(=O)(OCc1ccc([N+](=O)[O-])o1)C(F)(F)c1ccc(CC(=O)NC[C@@H](O)/C=C\[C@@H](O)[C@H](CO)Cc2ccccc2)cc1` (some centres undefined) was 93.3%; that for `O=C1Nc2c(ccc(Cl)c2Cl)/C1=C\c1ccc(C(F)(F)F)cc1` was 68.2%.
As for `O=C1CSC(=S)N1CCc1ccc(O)cc1`, the figure is 71.5%.

For the origin of these results see PubChem BioAssay (NCI).
